# Shown are actives, neighbours in structure and some others; about 7.3% of the full set was active somewhere.
# SMN2 splice enh = enhancers of SMN2 splice variant expression; HEK293 SMN2-luciferase splicing reporter, luminescence, 30-36 h; Potency, µM (top dose mostly 46.1 µM), actives largely listed as activators; 210,000 tested, 2.8% active; note: nearly all actives have a fitted effect of over 55% in size
#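 HEK293 cells carry an SMN2 minigene-luciferase reporter in which exon 7 inclusion puts luciferase in frame. Cells were seeded at 2000 cells/well, attached for 10-12 hours, then exposed to compounds for 30-36 hours at 37C before ONE-Glo luminescence.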
# uPA surface inh = cell surface uPA generation inhibition; Potency, µM (doses to about 38.3 µM), usual class: inhibitors; 330,000 tested, 0.31% active; cell surface uPA generation assay, qHTS; active = well fitted inhibition curve with a large enough effect; inconclusive = small, poorly fitted or top-dose-only effect; inactive = no such curve, though single readings can be large or run the other way; tested in mouse RAW 264.7 cells; note: nearly all actives have a fitted effect of over 55% in size
# FLuc counter = firefly luciferase modulation, counter-screen for miR-21 project; AID 588342; purified FLuc, Km substrates, luminescence inhibition; Potency, µM (top dose mostly 57.5 µM), hits mostly inhibitors; 360,000 tested, 6.9% active; P08659; note: nearly all actives have a fitted effect of over 55% in size
# Target sequence (P08659 whole entry, looked up): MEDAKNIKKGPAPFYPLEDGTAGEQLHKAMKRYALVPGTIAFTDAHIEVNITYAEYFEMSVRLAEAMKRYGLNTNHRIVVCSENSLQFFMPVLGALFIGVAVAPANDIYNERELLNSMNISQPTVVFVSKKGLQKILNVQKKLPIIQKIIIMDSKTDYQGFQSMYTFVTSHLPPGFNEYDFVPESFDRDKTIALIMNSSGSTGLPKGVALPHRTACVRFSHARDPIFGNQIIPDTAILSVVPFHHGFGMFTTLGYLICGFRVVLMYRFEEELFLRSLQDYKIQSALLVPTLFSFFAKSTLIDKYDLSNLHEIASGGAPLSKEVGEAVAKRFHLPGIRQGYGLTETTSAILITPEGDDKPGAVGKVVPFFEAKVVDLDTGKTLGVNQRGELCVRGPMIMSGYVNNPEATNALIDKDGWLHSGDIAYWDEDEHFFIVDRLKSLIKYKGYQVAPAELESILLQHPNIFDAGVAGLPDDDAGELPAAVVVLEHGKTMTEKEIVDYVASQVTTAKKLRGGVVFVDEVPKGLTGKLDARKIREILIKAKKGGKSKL
#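 Biochemical qHTS of compounds, final roughly 60 µM downward over six points, against 10 nM purified firefly luciferase using Km concentrations of substrates (10 uM D-luciferin, 10 uM ATP) in Tris acetate pH 7.5 buffer; luminescence output.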
# Rab9 promoter act = activators of Rab9 promoter; 320,000 tested, 2.8% active; Huh7 Rab9 promoter-luciferase reporter, luminescence, 24 h; Potency, µM (doses to about 9.22 µM), most hits filed as activators; note: nearly all actives have a fitted effect of over 60% in size
#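 Measured in stably transfected Huh7 cells bearing a Rab9 promoter–luciferase construct: 24 h compound treatment at 37 °C, followed by luminescence detection.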
# ELG1 genotox = inducers of genotoxicity in HEK293T ELG1-luciferase cells | 330,000 tested, 1.3% active | Potency, µM (titrated, usually from 46 µM), most hits filed as activators | HEK293T ELG1-luciferase reporter, luminescence, 16 h; note: nearly all actives have a fitted effect of over 60% in size
#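 HEK293T cells expressing luciferase-tagged ELG1 were exposed to compound or DMSO vehicle for 16 hr at 37 °C and 5% CO2. Luciferase activity was then measured with ONE-Glo after 30 min at room temperature.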
# NPC1 promoter act = activators of NPC1 promoter. Huh7 NPC1 promoter luciferase reporter, 24 h. Potency, µM (doses to about 9.22 µM), most hits filed as activators. 320,000 tested, 2.4% active. AID 485313; note: nearly all actives have a fitted effect of over 60% in size
#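 Readout is luciferase luminescence, reflecting NPC1 promoter activation in stably transfected Huh7 cells after 24 h compound exposure at 37 °C in reduced-serum medium with 10% FBS.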
# Hits are given with their value; – = inactive; ? = inconclusive; · = not tested or not shown; [ ] = remark or other dose. Unless noted, calls come from the whole dose curve; as a rule, active = well fitted curve in the direction sought with a large enough effect; inconclusive = small, poorly fitted or top-dose-only effect, or another doubt; inactive = no such curve, though single readings can be large; an effect the other way counts as inactive or inconclusive.
SMILES,SMN2 splice enh,uPA surface inh,FLuc counter,Rab9 promoter act,ELG1 genotox,NPC1 promoter act
CCOC(=O)CSCc1nc(-c2ccc(Cl)cc2)oc1C,–,–,17µM,–,–,–
CC(C)(C)C(=O)C1C(=O)c2ccccc2C1=O,–,·,·,·,·,·
CCOc1ccc(/C=N/Nc2ccccn2)cc1OC,14.1µM,–,5.36µM,2.82µM,20.6µM,?
O=c1cc(CSc2ccccc2)[nH]c2ccc(F)cc12,·,·,–,·,·,·
Nc1cc(=O)nc(SCC(=O)Nc2cccc(Cl)c2)n1CCc1ccccc1,–,·,–,·,·,·
COc1ccc(Cl)cc1C(=O)O/N=C(\N)c1ccc(Cl)cc1,–,–,16.9µM,–,–,–
CCC(=O)Nc1nnc(S(=O)(=O)N(C)c2ccccc2)s1,·,–,–,–,–,–
O=C(Nc1cccc(-c2nc3ccccc3s2)c1)c1cccs1,?,–,13µM,–,–,–
CCCCCn1cnc2sc(-c3ccccc3)cc2c1=O,?,–,6.7µM,2.2µM,–,2.5µM
COc1ccc2oc(=O)c(-c3nnc(-c4ccc(C)cc4)o3)cc2c1,–,·,–,·,·,·
O=C(N/N=C/c1ccc(OCC(=O)N2CCOCC2)cc1)c1ccccc1Cl,–,–,?,–,–,–
O=C(CCSc1ccccc1)Nc1nc2c(s1)CCCC2,–,·,19µM,–,23µM,–
O=C(CSc1nnc(NC(=O)c2ccco2)s1)NCc1ccc2c(c1)OCO2,–,–,?,–,–,–
COc1cccc(C(=O)Nc2ccc(-n3nncc3-c3ccc(Br)cc3)cc2)c1OC,·,·,–,·,·,·
CCOC(=O)C1CCCN(C(=O)CSCc2ccccc2)C1 (stereo not given),–,–,?,–,–,?
Cc1cc(=O)n2[nH]c(-c3ccccc3)cc2n1,–,–,?,·,·,·
Cc1c(NC(=O)c2cccs2)cccc1-c1nc2cc(Cl)ccc2o1,·,·,5.36µM,·,·,·
Cc1cccc(/C(N)=N/OC(=O)c2ccco2)c1,15.8µM,–,1.9µM,?,2.31µM,?
O=C(O)c1cc(NN=C2c3ccccc3-c3ccccc32)ccc1Cl,·,–,?,–,–,–
CCc1ccc(C(=O)c2cncc(Br)c2)cc1,?,–,16.9µM,·,·,·
Cc1ccc(OCc2nc(-c3ccccc3)no2)cc1,·,–,7.6µM,4µM,?,?
CCc1nnc(NS(=O)(=O)c2ccc(NC(=O)Nc3ccc(OC)cc3)cc2)s1,·,–,?,–,–,–
O=C(N/N=C/c1cccc2ccccc12)c1cccs1,·,–,2.13µM,3.55µM,?,5.62µM
Cc1ccccc1OCc1nc(-c2ccccc2)no1,32µM,–,4.8µM,4µM,?,4µM
CCOc1ccc(C(=O)NCc2cccs2)cc1,–,–,–,?,–,–
SMILES,SMN2 splice enh,uPA surface inh,FLuc counter,Rab9 promoter act,ELG1 genotox,NPC1 promoter act
Nc1nc(-c2ccccc2)c(N=Nc2cccc3ccccc23)s1,–,–,27µM,–,–,–
CN(C)c1ccc(NC2=C(Cl)C(=O)c3ccccc3C2=O)cc1,–,–,7.57µM,–,?,–
CCC1CCCCN1C(=O)CSc1nnc(-c2cccs2)o1 (stereo not given),?,–,17µM,3.2µM,6.5µM,?
Cc1noc(C(=O)Nc2ccc3c(c2)OCO3)c1Cl,?,–,19µM,4µM,?,?
CSc1nsc(/C=C/Nc2ccc(C(=O)O)cc2)c1C#N,–,–,12µM,–,–,–
N#Cc1cn(-c2ccccc2)nc1-c1ccc2c(c1)OCCO2,14µM,–,–[2.3 µM],4µM,?,?
CC1(C)NC(=O)N(CCCOc2ccc(Br)cc2Cl)C1=O,?,–,11µM,?,15µM,2.8µM
CCOC(=O)c1sc(-c2cccs2)nc1C,–,–,16.9µM,–,–,–
COC(=O)c1ccc(-c2ncc(-c3cccc4ccccc34)o2)cc1,11.2µM,–,?,1.78µM,–,?
Cc1ccc2nc(-c3ccc(NC(=O)COc4ccccc4C(C)(C)C)cc3)sc2c1,?,·,9.5µM,·,·,·
CCOc1cc(/C=N/Nc2ncnc(Cl)c2N)ccc1O,–,–,11µM,–,?,–
CCOC(=O)c1c(NC(=O)CSc2cn(CCNC(=O)c3ccccc3OC)c3ccccc23)sc2c1CCCC2,–,·,–,·,·,·
Cn1c(=O)c2cc(C(=O)Nc3cccc(C#N)c3)sc2c2ccccc21,–,·,–,·,·,·
Cn1cnc2cc(NC(=O)c3ccco3)ccc21,7.1µM,?,19µM,?,7.3µM,2.8µM
Cc1cc(N/N=C/c2ccccc2)nc(N)n1,·,–,17µM,–,?,–
COc1ccc(/C=N/N(c2ccccc2)c2ccccc2)cc1O,·,–,?,–,–,–
CCCC(=O)c1ccc(N2CCCCCC2)c(F)c1,–,–,8.5µM,3.5µM,?,3.2µM
CC(C)c1nc(SCC(=O)Nc2nc3c(s2)CCCC3)c2ccccc2n1,–,–,–,?,–,–
Cc1nnc(N/N=C/c2ccc(-c3ccccc3F)o2)n1N,·,–,21.3µM,?,?,–
Cc1ccc(-c2c(C(=O)Nc3ccc(F)c(F)c3)oc(=O)c3ccccc23)cc1,–,·,–,·,·,·
COc1cc([N+](=O)[O-])ccc1NC(=O)Nc1ccc2c(c1)OCCO2,–,–,6.7µM,?,–,–
O=c1[nH][nH]c(=O)c2c(NS(=O)(=O)c3ccccc3)cccc12,–,–,19µM,–,?,–
O=C(N/N=C/C1CC=CCC1)c1ccccc1O (stereo not given),–,–,15µM,–,–,–
CCn1c(=O)n(-c2ccc(F)cc2)c(=O)c2sc3ccccc3c21,–,·,–,·,·,·
COc1ccc(Cc2ccc3[nH]c(=O)cc(C)c3c2)cc1S(=O)(=O)O,–[9.22 µM],·,·,·,·,·
SMILES,SMN2 splice enh,uPA surface inh,FLuc counter,Rab9 promoter act,ELG1 genotox,NPC1 promoter act
O=C(OCC1CCCO1)c1ccc2c(c1)N(Cc1ccccc1Cl)C(=O)c1ccccc1S2(=O)=O (stereo not given),·,·,–,·,·,·
COc1cccc(NC(=O)C(=O)NCCC2CCCCN2S(=O)(=O)c2ccccc2)c1 (stereo not given),·,–,24µM,–,–,–
CC1CC1C(=O)Nc1nc2ccc(S(C)(=O)=O)cc2s1 (stereo not given),·,–,–,–,–,–
C=CC1=C2C=C(C3CC3)N(CCCCO)C=C2C(=O)C(C)(OC(=O)c2ccco2)C1=O (stereo not given),–[9.22 µM],·,·,·,·,·
O=C(CCc1nc(-c2ccccc2F)no1)Nc1cccc(C(F)(F)F)c1,–,·,?,·,·,·
CC/C=C/C#N,–,·,·,·,·,·
